Screens: PubChem, National Center for Advancing Translational Sciences (NCATS)
HCMV inh: human cytomegalovirus inhibition; HFF cells, HCMV-luciferase reporter, 72 h; hits give low values; activity change, negative = inhibition, % at 57.5 µM; hit rate 4.5% among 410,000; AID 1259415; in the data active = activity change below about -60%; inconclusive = no clear call, values can overlap the other calls; inactive = above about -39%; also: % is scaled to controls: 0 for no effect and ±100 for the full control effect
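HFF cells seeded 16 h at 37C, treated with compounds, infected with luciferase-reporter HCMV at MOI 1 PFU/cell; luciferase read at 72 h post infection, normalized to buffer-only and Salinomycin controls.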
HCV inh: HCV inhibition. Potency, µM (highest dose often 41.8 µM), for the others: top-dose activity change, negative = inhibition, usual class: inhibitors. hit rate 3.4% among 340,000. Huh7.5.1 HCVcc-Cre infection, luciferase reporter, 44 h; also: potency is read from the fitted curve at half-maximal effect; % is scaled to controls: 0 for no effect and ±100 for the full control effect
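Antiviral activity was scored by luciferase reporter output from cells infected with HCVcc-Cre (~0.5 moi) in presence of compound, 44 h infection period, cells seeded 1,000/well 4 h prior.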
SARS PLP yeast: SARS-CoV PLP inhibition in yeast | S. cerevisiae expressing SARS-CoV PLpro, growth rescue | Potency, µM (top dose mostly 32.9 µM), inactives show at the highest dose activity, positive = growth rescue, usual class: activators | hit rate 0.19% among 330,000; calls by dose curve; also: potency is read from the fitted curve at half-maximal effect; 0% is about no effect; nearly all actives have a fitted effect of over 55% in size
Pf growth 96h: P. falciparum growth inhibition at 96 hour, primary screen for plastid delayed-death inhibitors | Potency, µM (series often up to 28.7 µM), inactives show top-dose activity change, negative = inhibition, usual class: inhibitors | P. falciparum luciferase reporter growth, 96 h | hit rate 6.9% among 320,000 | AID 504834; also: potency is read from the fitted curve at half-maximal effect; % is scaled to controls: 0 for no effect and ±100 for the full control effect
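Delayed-death screen, second-generation endpoint: infected erythrocytes, 2% hematocrit, 0.05% parasitemia final; 96 hours at 37 C, 5% CO2; luciferase detection reagent; luminescence decrease equals reduced growth.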
Sm TGR inh: S. mansoni TGR enzyme inhibition; Q962Y6; purified TGR, DTNB reduction, TNB absorbance 405 nm; Potency, µM (titrated, usually from 114 µM), for the others: at the highest dose activity change, negative = inhibition, most hits filed as inhibitors; hit rate 3% among 360,000; AID 485364; also: potency is read from the fitted curve at half-maximal effect; % is scaled to controls: 0 for no effect and ±100 for the full control effect; nearly all actives have a fitted effect of over 60% in size
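TGR 20 nM + NADPH 100 uM (dispensed conc.), cpd preinc 15 min RT; start with NADPH (500 uM addition) then DTNB (15 mM addition). Kinetic TNB absorbance, 405 nm filter. Four-parameter Hill fit across titration.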
Pf growth 48h: inhibits P. falciparum growth in the first generation, 48 h; P. falciparum luciferase growth in erythrocytes, 48 h; Potency, µM (top dose mostly 28.7 µM), inactives show at the highest dose activity change, negative = inhibition, usual class: inhibitors; hit rate 5.9% among 310,000; also: potency is read from the fitted curve at half-maximal effect; % is scaled to controls: 0 for no effect and ±100 for the full control effect
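Luciferase-expressing P. falciparum in infected erythrocytes (2% hematocrit, 0.1% parasitemia final) in RPMI 1640/0.5% Albumax were exposed to compound for 48 hours at 37 C, 5% CO2; growth read as luminescence.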
* hit, by the source's call; i = inactive; ? = inconclusive; / = not tested or not shown; [ ] = remark or other dose. A selection: hits, their analogues and other compounds. The true share with any hit is near 15%. Unless noted, calls follow the shape of the dose curve; as a rule, active = well fitted curve in the direction sought with a large enough effect; inconclusive = small, poorly fitted or top-dose-only effect, or another doubt; inactive = no such curve, though single readings can be large; an effect the other way counts as inactive or inconclusive.

SMILES	HCMV inh	HCV inh	SARS PLP yeast	Pf growth 96h	Sm TGR inh	Pf growth 48h
OC(CCN1CCC2CCC(C2)C1)c1ccc(Br)cc1 (centres undefined)	0	32µM*	/	/	/	/
CCN1C(=O)[C@H]2[C@@H](c3ccc(-c4cccc(Cl)c4)c(OC)c3)N3CCCC[C@@]3(C(=O)OC)[C@H]2C1=O	-5	1%	0%	/	/	/
O=C(CN1CCN(S(=O)(=O)c2cc(Cl)ccc2Cl)CC1)Nc1ccc2c(c1)OCCO2	2	?	14%	57%	-12%	?
CC(C(=O)Nc1sc2c(c1C(=O)NCC1CCCO1)CCC2)N1C(=O)c2ccccc2C1=O (centres undefined)	-100*	-12%	19%	7%	-8%	3%
Cc1nc(CN(C)c2ncnc3ccc(-c4ccc5c(c4)OCO5)cc23)cs1	-39	/	/	/	/	/
C/C(=N\NC(=O)c1nnn(-c2nonc2N)c1CN1CCc2ccccc21)c1ccccc1O	-98*	?	0%	18%	3%	?
CC(C)(C)c1ccc(-c2nc3n(c(=O)c2C#N)CCS3)cc1	11	-9%	1%	?	-2%	13%
COc1cc(/C=c2\sc3n(c2=O)CCCN=3)ccc1O	42	-5%	-14%	42%	-21%	54%
COc1ccccc1C(CNC(=O)c1cccc(NS(=O)(=O)c2ccc(C)c(F)c2)c1)N(C)C (centres undefined)	-20	-27%	-1%	9.3µM*	-2%	?
CCOC(=O)N1C2c3ccccc3C(c3ccccc32)N1C(=O)OCC	-24	20%	/	/	/	/
COC(=O)CCC(=O)NNC(=O)C1CC1(c1ccccc1)c1ccccc1 (centres undefined)	31	1%	1%	10µM*	7%	18%
COc1ccc(-c2n[nH]c(C(F)(F)F)c2-c2cc3ccccc3o2)c(O)c1	-3	11µM*	-47%	16%	5%	2.1µM*
COc1ccc(C(=O)Nc2nnc(SCc3cc(=O)c4cccc(F)c4[nH]3)s2)cc1	21	/	/	/	0%	/
COc1ccc(CN=Cc2[nH]c3ccc(Br)c(Cl)c3c2O)cc1	40	3%	-17%	?	?	3.7µM*
Cc1ccc(S(=O)(=O)N2CCN(C)CC2)c(C)c1	7	15%	8%	2.6µM*	9%	-1%
Cc1cccc(NC(=O)CN2NS(=O)(=O)c3ccccc3C2=O)c1	24	13%	1%	/	-4%	6%
Nc1ccc(-c2cc(-c3cccc(N)c3)nc(-c3ccccc3)n2)cc1	?	23%	-4%	2.1µM*	0%	13µM*
O=C(NCC(c1cccs1)S(=O)(=O)c1cccs1)c1ccc(Cl)cc1 (centres undefined)	10	/	/	/	25µM*	/
Cc1ccccc1-c1ccc(C(=O)NCc2ccccc2)o1	72	-4%[8.37 µM]	-28%	-10%	-4%	17%
Cc1ccccc1-c1nc2sc3c(c2c(=O)n1N)CCCC3	-30	-5%	-15%	4.7µM*	1%	/
Cc1ccc(N2C(=O)C(Cl)=C(Nc3c(C)n(C)n(-c4ccccc4)c3=O)C2=O)cc1	-14	8%	-2%	?	8.9µM*	?
CCOC(=O)[C@]12CCC=C1N(Cc1ccccc1)C(=O)[C@H](CC(=O)NCc1cccc(C(F)(F)F)c1)C2	-97*	/	/	/	/	/
Cc1ccc(NC(=O)CNC(C)c2ccccc2)cc1 (centres undefined)	3	12%	2%	28%	-7%	34%
CCCC(=O)NC(c1ccccc1)c1c(O)ccc2ccccc12 (centres undefined)	9	?	2%	11%	5%	0%
CC(C)NC(=O)c1cc(C2CCCCN2S(=O)(=O)c2ccccc2)on1 (centres undefined)	-6	/	/	/	/	/
SMILES	HCMV inh	HCV inh	SARS PLP yeast	Pf growth 96h	Sm TGR inh	Pf growth 48h
C=Cc1ccc(Cn2c(=O)n(-c3cccc(Cl)c3)c(=O)c3c4c(sc32)CN(C(C)=O)CC4)cc1	-21	/	/	/	1%	/
O=[N+]([O-])c1cccnc1N1CCC(c2cc(-c3ccc(Cl)cc3)n[nH]2)CC1	12	10µM*	-36%	?	10%	/
O=C(COC(=O)/C=C/c1ccc([N+](=O)[O-])cc1)Nc1ccc2[nH]c(=O)[nH]c2c1	-25	-3%	4%	32%	-20%	10%
Cc1cccc2c1NC(=O)C2=Nc1ccc(Cl)cc1	54	3%	-7%	?	4%	3%
CCCCCCn1c(=O)[nH]c2nc3cc(N)c(C)cc3nc2c1=O	10	?	-10%	?	5%	-12%
O=C(Nc1cc(Sc2ccccn2)cc([N+](=O)[O-])c1)c1ccc(Cl)cc1	-18	10µM*	7%	?	10%	?
COC(=O)c1cccc(-n2nnnc2SCC(=O)Nc2nc3c(s2)CCCC3)c1	32	12%	-1%	?	-3%	-10%
Oc1ccc(Nc2nc(NCC3CCCO3)c3ccccc3n2)cc1 (centres undefined)	13	-22%	-6%	17%	-1%	1.7µM*
COCCN(C(=O)COC(=O)c1c(NC(C)=O)sc(C)c1C)c1c(N)n(Cc2ccccc2)c(=O)[nH]c1=O	-18	?	-4%	10µM*	10%	?
O=C(/C=C/c1ccco1)c1ccccc1O	-38	-11%	0%	-6%	32µM*	26%
CCCCNC(=S)NNc1c(Cl)cc(Cl)cc1Cl	-17	1%	14%	8.3µM*	?	-2%
CSc1ccccc1OCc1cc(C(=O)NCc2cccc(C)n2)no1	69	?	1%	4.1µM*	-2%	-9%
COc1cccc(/C=N/NC(=O)C(=O)N2CCCCCC2)c1O	14	16%	6%	50%	-5%	-5%
Cc1ccc(NC(=S)NC(NC(=O)c2ccco2)C(Cl)(Cl)Cl)cc1 (centres undefined)	34	?	0%	/	?	4.7µM*
